In the first assay the target is HOXA2 (Homo sapiens, UniProt O43364 129-215, R185T). Briefly: PBM; 200 nM protein, PBS. As to conditions: dsDNA, one strand shown.
Sequence of HOXA2 (Homo sapiens, UniProt O43364 129-215, R185T) (O43364 129-215 R185T): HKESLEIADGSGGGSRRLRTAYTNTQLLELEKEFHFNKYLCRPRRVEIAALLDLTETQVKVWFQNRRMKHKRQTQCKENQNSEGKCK
With GTTTGCAA, the binding signal was 8.76 upbm affinity estimate (log intensity, higher = more binding, comparable within an allelic series).

With ACTCGTAA, the binding signal is 9.32 upbm affinity estimate (log intensity, higher = more binding, comparable within an allelic series).

Regarding AAATACCC, the binding signal is 9.06 upbm affinity estimate (log intensity, higher = more binding, comparable within an allelic series).

On to AAAAATTG, for which the binding signal was 8.96 upbm affinity estimate (log intensity, higher = more binding, comparable within an allelic series).

AGATGACC: the binding signal is 9.18 upbm affinity estimate (log intensity, higher = more binding, comparable within an allelic series).

Turning to GACCATCA, the binding signal was 8.84 upbm affinity estimate (log intensity, higher = more binding, comparable within an allelic series).

For the sequence CCTATCAG, the binding signal is 8.81 upbm affinity estimate (log intensity, higher = more binding, comparable within an allelic series).

Consider AGATAGAT, for which the binding signal was 8.87 upbm affinity estimate (log intensity, higher = more binding, comparable within an allelic series).

As for AATTGGGC, the binding signal is 9.64 upbm affinity estimate (log intensity, higher = more binding, comparable within an allelic series).

For TAAACATA, the binding signal was 8.59 upbm affinity estimate (log intensity, higher = more binding, comparable within an allelic series).

In the case of AAACTTAA, the binding signal was 8.91 upbm affinity estimate (log intensity, higher = more binding, comparable within an allelic series).

On to AGGTTGAT, for which the binding signal is 8.92 upbm affinity estimate (log intensity, higher = more binding, comparable within an allelic series).

Take ACAACTTA: the binding signal was 9.5 upbm affinity estimate (log intensity, higher = more binding, comparable within an allelic series).

As for AGATGTAA, the binding signal was 9.25 upbm affinity estimate (log intensity, higher = more binding, comparable within an allelic series).

On to ATCATCTG, for which the binding signal was 9.25 upbm affinity estimate (log intensity, higher = more binding, comparable within an allelic series).

As to AACTATTG, the binding signal is 8.83 upbm affinity estimate (log intensity, higher = more binding, comparable within an allelic series).

In the case of AACTAAAA, the binding signal is 8.87 upbm affinity estimate (log intensity, higher = more binding, comparable within an allelic series).

As for AAATCAGC, the binding signal was 9.59 upbm affinity estimate (log intensity, higher = more binding, comparable within an allelic series).

Consider CATCTACG, for which the binding signal was 8.85 upbm affinity estimate (log intensity, higher = more binding, comparable within an allelic series).

For ATAGAAAT, the binding signal was 9.28 upbm affinity estimate (log intensity, higher = more binding, comparable within an allelic series).

For the sequence TATCAAAA, the binding signal was 8.75 upbm affinity estimate (log intensity, higher = more binding, comparable within an allelic series).

Take CATTTTAC: the binding signal was 8.88 upbm affinity estimate (log intensity, higher = more binding, comparable within an allelic series).

On to AAACATAA, for which the binding signal was 9.4 upbm affinity estimate (log intensity, higher = more binding, comparable within an allelic series).

ATCAGAAA: the binding signal is 8.59 upbm affinity estimate (log intensity, higher = more binding, comparable within an allelic series).

Take ATTTCATC: the binding signal was 8.72 upbm affinity estimate (log intensity, higher = more binding, comparable within an allelic series).

For the sequence CTATTCAA, the binding signal was 9.27 upbm affinity estimate (log intensity, higher = more binding, comparable within an allelic series).

A further assay deals with HOXB9 (Homo sapiens, UniProt P17482 171-250). Briefly: PBM; 200 nM protein, PBS. To be noted: dsDNA, one strand shown.
Sequence of HOXB9 (Homo sapiens, UniProt P17482 171-250) (P17482 171-250): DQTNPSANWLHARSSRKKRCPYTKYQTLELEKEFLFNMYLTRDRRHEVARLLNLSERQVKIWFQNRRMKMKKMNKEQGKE
With ATGATTTA, the binding signal is 10.6 upbm affinity estimate (log intensity, higher = more binding, comparable within an allelic series).

CCTATTTA: the binding signal was 10.4 upbm affinity estimate (log intensity, higher = more binding, comparable within an allelic series).

Turning to AACAAATA, the binding signal was 10.1 upbm affinity estimate (log intensity, higher = more binding, comparable within an allelic series).

On to ACAATACC, for which the binding signal is 9.73 upbm affinity estimate (log intensity, higher = more binding, comparable within an allelic series).

Regarding CACACTAA, the binding signal was 9.92 upbm affinity estimate (log intensity, higher = more binding, comparable within an allelic series).

For the sequence TAATAGTA, the binding signal was 10.9 upbm affinity estimate (log intensity, higher = more binding, comparable within an allelic series).

For ATATAGTA, the binding signal is 10.2 upbm affinity estimate (log intensity, higher = more binding, comparable within an allelic series).

With AGAAATTA, the binding signal was 10.7 upbm affinity estimate (log intensity, higher = more binding, comparable within an allelic series).

For AATGTGAA, the binding signal was 10 upbm affinity estimate (log intensity, higher = more binding, comparable within an allelic series).

As to CCATTTTC, the binding signal is 10.1 upbm affinity estimate (log intensity, higher = more binding, comparable within an allelic series).

As for TGTGTAAA, the binding signal is 9.82 upbm affinity estimate (log intensity, higher = more binding, comparable within an allelic series).

For AGGAATAA, the binding signal was 9.91 upbm affinity estimate (log intensity, higher = more binding, comparable within an allelic series).

The target in a further assay is HOXB9 (Homo sapiens, UniProt P17482 171-250, R186Q). The assay is described as follows: PBM; 200 nM protein, PBS. As to conditions: dsDNA, one strand shown.
Sequence of HOXB9 (Homo sapiens, UniProt P17482 171-250, R186Q) (P17482 171-250 R186Q): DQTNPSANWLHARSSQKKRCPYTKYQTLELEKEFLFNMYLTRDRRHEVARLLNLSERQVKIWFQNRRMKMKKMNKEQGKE
As for ATGATTTA, the binding signal was 10.4 upbm affinity estimate (log intensity, higher = more binding, comparable within an allelic series).

As for CCTATTTA, the binding signal was 10.2 upbm affinity estimate (log intensity, higher = more binding, comparable within an allelic series).

As to AACAAATA, the binding signal was 9.97 upbm affinity estimate (log intensity, higher = more binding, comparable within an allelic series).

Take CACACTAA: the binding signal is 9.82 upbm affinity estimate (log intensity, higher = more binding, comparable within an allelic series).

Take TAATAGTA: the binding signal was 10.8 upbm affinity estimate (log intensity, higher = more binding, comparable within an allelic series).

Take ATATAGTA: the binding signal was 10.1 upbm affinity estimate (log intensity, higher = more binding, comparable within an allelic series).

Turning to AGAAATTA, the binding signal is 10.5 upbm affinity estimate (log intensity, higher = more binding, comparable within an allelic series).

Turning to AATGTGAA, the binding signal was 9.94 upbm affinity estimate (log intensity, higher = more binding, comparable within an allelic series).

For the sequence CCATTTTC, the binding signal was 10 upbm affinity estimate (log intensity, higher = more binding, comparable within an allelic series).

Consider AGGAATAA, for which the binding signal is 9.78 upbm affinity estimate (log intensity, higher = more binding, comparable within an allelic series).

For the next assay, the target named is HOXA2 (Homo sapiens, UniProt O43364 129-215, Y150S). Briefly: PBM; 200 nM protein, PBS. As to conditions: dsDNA, one strand shown.
Sequence of HOXA2 (Homo sapiens, UniProt O43364 129-215, Y150S) (O43364 129-215 Y150S): as the sequence (O43364 129-215 R185T) above, with Y22S, T57R counted along it
Consider AGATGACC, for which the binding signal is 10.5 upbm affinity estimate (log intensity, higher = more binding, comparable within an allelic series).

GACCATCA: the binding signal is 10.6 upbm affinity estimate (log intensity, higher = more binding, comparable within an allelic series).

On to AATTGGGC, for which the binding signal was 10.6 upbm affinity estimate (log intensity, higher = more binding, comparable within an allelic series).

Consider ACAACTTA, for which the binding signal is 10.7 upbm affinity estimate (log intensity, higher = more binding, comparable within an allelic series).

Take ATCATCTG: the binding signal is 10.7 upbm affinity estimate (log intensity, higher = more binding, comparable within an allelic series).

For AACTAAAA, the binding signal was 10.6 upbm affinity estimate (log intensity, higher = more binding, comparable within an allelic series).

On to AAATCAGC, for which the binding signal was 10.7 upbm affinity estimate (log intensity, higher = more binding, comparable within an allelic series).

Take CATCTACG: the binding signal was 10.7 upbm affinity estimate (log intensity, higher = more binding, comparable within an allelic series).

In the case of ATCAGAAA, the binding signal was 10.6 upbm affinity estimate (log intensity, higher = more binding, comparable within an allelic series).

ATTTCATC: the binding signal was 10.6 upbm affinity estimate (log intensity, higher = more binding, comparable within an allelic series).

As for CTATTCAA, the binding signal was 10.8 upbm affinity estimate (log intensity, higher = more binding, comparable within an allelic series).

In a further assay the target is HOXA2 (Homo sapiens, UniProt O43364 129-215). Briefly: PBM; 200 nM protein, PBS. As to conditions: dsDNA, one strand shown.
Sequence of HOXA2 (Homo sapiens, UniProt O43364 129-215) (O43364 129-215): as the sequence (O43364 129-215 R185T) above, with T57R counted along it
In the case of GTTTGCAA, the binding signal was 8.78 upbm affinity estimate (log intensity, higher = more binding, comparable within an allelic series).

Turning to ACTCGTAA, the binding signal is 9.32 upbm affinity estimate (log intensity, higher = more binding, comparable within an allelic series).

On to AAATACCC, for which the binding signal was 8.99 upbm affinity estimate (log intensity, higher = more binding, comparable within an allelic series).

For AAAAATTG, the binding signal is 8.94 upbm affinity estimate (log intensity, higher = more binding, comparable within an allelic series).

On to AGATGACC, for which the binding signal was 9.29 upbm affinity estimate (log intensity, higher = more binding, comparable within an allelic series).

Regarding GACCATCA, the binding signal was 9.24 upbm affinity estimate (log intensity, higher = more binding, comparable within an allelic series).

As to CCTATCAG, the binding signal was 8.67 upbm affinity estimate (log intensity, higher = more binding, comparable within an allelic series).

Turning to AGATAGAT, the binding signal is 8.71 upbm affinity estimate (log intensity, higher = more binding, comparable within an allelic series).

Take AATTGGGC: the binding signal was 9.35 upbm affinity estimate (log intensity, higher = more binding, comparable within an allelic series).

Consider TAAACATA, for which the binding signal is 8.55 upbm affinity estimate (log intensity, higher = more binding, comparable within an allelic series).

Turning to AAACTTAA, the binding signal is 8.97 upbm affinity estimate (log intensity, higher = more binding, comparable within an allelic series).

AGGTTGAT: the binding signal is 9.03 upbm affinity estimate (log intensity, higher = more binding, comparable within an allelic series).

In the case of ACAACTTA, the binding signal was 9.5 upbm affinity estimate (log intensity, higher = more binding, comparable within an allelic series).

With AGATGTAA, the binding signal is 9.27 upbm affinity estimate (log intensity, higher = more binding, comparable within an allelic series).

For the sequence ATCATCTG, the binding signal was 9.72 upbm affinity estimate (log intensity, higher = more binding, comparable within an allelic series).

AACTATTG: the binding signal was 8.91 upbm affinity estimate (log intensity, higher = more binding, comparable within an allelic series).

As to AACTAAAA, the binding signal was 8.87 upbm affinity estimate (log intensity, higher = more binding, comparable within an allelic series).

In the case of AAATCAGC, the binding signal was 9.43 upbm affinity estimate (log intensity, higher = more binding, comparable within an allelic series).

Consider CATCTACG, for which the binding signal was 9.05 upbm affinity estimate (log intensity, higher = more binding, comparable within an allelic series).

ATAGAAAT: the binding signal was 9.2 upbm affinity estimate (log intensity, higher = more binding, comparable within an allelic series).

On to TATCAAAA, for which the binding signal is 8.82 upbm affinity estimate (log intensity, higher = more binding, comparable within an allelic series).

With CATTTTAC, the binding signal is 8.85 upbm affinity estimate (log intensity, higher = more binding, comparable within an allelic series).

With AAACATAA, the binding signal was 9.53 upbm affinity estimate (log intensity, higher = more binding, comparable within an allelic series).

With ATCAGAAA, the binding signal was 8.63 upbm affinity estimate (log intensity, higher = more binding, comparable within an allelic series).

Take ATTTCATC: the binding signal is 8.75 upbm affinity estimate (log intensity, higher = more binding, comparable within an allelic series).

With CTATTCAA, the binding signal was 9.17 upbm affinity estimate (log intensity, higher = more binding, comparable within an allelic series).
